Records with an inconclusive call do not appear. Unmarked numbers belong to inactive results. Calls come from the whole dose curve; as a rule, active = well fitted cell-killing curve with a large enough effect; inconclusive = small, poorly fitted or top-dose-only effect, or effect the other way; inactive = no such curve, though single readings can be large or run the other way.
assay: qHTS assay to identify small molecule inhibitors of chordoma cells - UCH-1 (AID 1259355); details: UCH-1 chordoma viability, CellTiter-Glo, 48 h, combination; series mostly up to 46.1 µM; activity, negative = inhibition: at the top concentration; note: nearly all actives have a fitted effect of over 55% in size
Outline: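 Seed 800 cells per well; incubate overnight at 37 C, 5% CO2. Add test compounds (15 concentrations), then the auranofin–topoisomerase-agent combination. Incubate 48hr, add CellTiter-Glo, wait 30min, read luminescence.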
% is set by controls: 0 for no effect and ±100 for the full control effect.

Row | SMILES | activity, negative = inhibition
1 | O=C(O)c1ccc2[nH]cc(CCCCN3CC=C(c4ccccc4)CC3)c2c1 | 0.601%
2 | Cc1ccc(S(=O)(=O)N[C@@H](CCCCN)C(=O)CCl)cc1 | -13.8%
3 | CC(=O)[C@H]1CC[C@H]2[C@@H]3CC[C@H]4C[C@](C)(O)CC[C@]4(C)[C@H]3CC[C@]12C | 7.56%
4 | C=C1CC[C@@]2(O)[C@H]3Cc4ccc(O)c5c4[C@@]2(CCN3CC2CC2)[C@H]1O5 | -10.4%
5 | CCOC(=O)C1(c2ccccc2)CCN(CCC(C#N)(c2ccccc2)c2ccccc2)CC1 | -24.8%
6 | O=[N+]([O-])c1cc([As](=O)(O)O)ccc1O | -9.73% [at 20.6 µM]
7 | C#CCOC(C(=O)OCCN(C)C)(c1ccccc1)c1ccccc1 | -14%
8 | CN1C(=S)CN=C(c2ccccc2)c2cc(Cl)ccc21 | -2.35%
9 | CCCN1CCC[C@@H]2Cc3nc(N)ncc3C[C@H]21 | -3.09%
10 | c1ccc(C2CC2)c(OCC2=NCCN2)c1 | -12.5%
11 | Cc1cccc(C)c1NC1=NCCCS1 | -39.3%
12 | CC1NCCOC1c1ccccc1 (stereo not given) | -6.01%
13 | CC[N+](CC)(CC)CC | -1.7%
14 | Cc1ccc2c(c1)C1CN(C)CCC1N2 (stereo not given) | -5.94%
15 | CCN(C(C)=O)c1cccc(-c2ccnc3c(C#N)cnn23)c1 | -0.955%
